Laboratory results as given in PubChem BioAssay (NCI).
This is part of a sample that, as a whole, favours compounds with a hit. Of some 83,000 tested, about 20% had one in any assay.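 Values shown are percent growth following 48 h exposure of cells in 96-well plates to a single concentration of compound; below 10 was considered active.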 Values without a mark were called inactive. Calls of active or inactive are those of the source.

How the values were obtained:
Experiment in all cases: NCI-60 one-dose screen, 48 h (100 = growth as untreated, 0 = no growth, -100 = all killed)
Details in all cases: 10 µM unless noted
NCI-H23 lung = test system: NCI-H23 lung
NCI-H226 lung = test system: NCI-H226 lung
NCI-H322M lung = test system: NCI-H322M lung
HOP-62 NSCLC = test system: HOP-62 NSCLC
NCI-H460 lung = test system: NCI-H460 lung
A549/ATCC NSCLC = test system: A549/ATCC NSCLC
786-0 renal = test system: 786-0 renal
COLO 205 colon = test system: COLO 205 colon
DU-145 prostate = test system: DU-145 prostate
K-562 leukemia = test system: K-562 leukemia
MALME-3M melanoma = test system: MALME-3M melanoma
MDA-MB-231 breast = test system: MDA-MB-231 breast
RXF 393 renal = test system: RXF 393 renal
SF-268 CNS = test system: SF-268 CNS
SF-295 CNS = test system: SF-295 CNS
SF-539 CNS = test system: SF-539 CNS
UACC-257 melanoma = test system: UACC-257 melanoma
M14 melanoma = test system: M14 melanoma

SMILES	growth (NCI-H23 lung)	growth (NCI-H226 lung)	growth (NCI-H322M lung)	growth (HOP-62 NSCLC)	growth (NCI-H460 lung)	growth (A549/ATCC NSCLC)	growth (786-0 renal)	growth (COLO 205 colon)	growth (DU-145 prostate)	growth (K-562 leukemia)	growth (MALME-3M melanoma)	growth (MDA-MB-231 breast)	growth (RXF 393 renal)	growth (SF-268 CNS)	growth (SF-295 CNS)	growth (SF-539 CNS)	growth (UACC-257 melanoma)	growth (M14 melanoma)
CC[N+](C)(C)N	114%	89.9%	93.2%	111%	108%	105%	100%	112%	118%	103%	112%	106%	94.3%	110%	104%	109%	110%	107%
CC(=O)Nc1nc(C)c(C(=O)N/N=C/N2CCCCC2)s1	108%	103%	123%	-100% (active)	110%	104%	114%	114%	137%	137%	119%	111%	112%	111%	127%	99.3%	120%	111%
COC(=O)C(Cc1cnc[nH]1)N1CC(=O)N2[C@@H](c3ccccc3)SC[C@H]2C1=O (stereo partly specified)	100%	143%	112%	114%	109%	96.4%	107%	124%	117%	106%	108%	116%	193%	104%	93.5%	105%	96.7%	101%
BrCCCOc1ccc(Oc2ccc(OCCCBr)cc2)cc1	109%	99.6%	123%	108%	105%	94.7%	88.9%	134%	116%	109%	117%	104%	80.8%	111%	116%	113%	90.4%	102%
CCCCCCCCCCC1OC(C)CC(C)O1 (stereo unspecified)	100%	102%	102%	99.8%	106%	98.7%	93.4%	105%	104%	86.5%	98%	115%	103%	96%	109%	103%	113%	101%
O=c1c2c(c3ccccc3n1-c1ccccc1)NC(=S)NC2c1ccccc1 (stereo unspecified)	98.5%	92.1%	130%	90.5%	104%	103%	97.3%	113%	115%	101%	112%	84.7%	117%	104%	121%	94.8%	108%	98.8%
Cc1ccccc1-n1c(C)nc2cc(NC(=O)c3ccc(Cl)cc3)ccc2c1=O	64.3%	88.8%	94.2%	97.4%	72.4%	72.2%	67.6%	119%	87.6%	55.8%	53.5%	58.4%	77.7%	77.8%	59.7%	58.2%	59.7%	68.7%
CCOc1ccc(N(C)c2ccc(/C=C/C3=[N+](C)c4ccccc4C3(C)C)cc2)cc1	4.67% (active)	54.2%	57%	12.3%	-50% (active)	9.51% (active)	2.71% (active)	-77% (active)	-3.68% (active)	8.09% (active)	-73.8% (active)	-56.2% (active)	35.8%	-78.9% (active)	-2.2% (active)	30.5%	-16.4% (active)	6.52% (active)
COc1cc(-c2nn(-c3ccc(NC(=O)Nc4ccc(Cl)c(Cl)c4)cc3)cc2-c2ccncc2)ccc1Cl	22.9%	52.6%	68.4%	47.5%	7.14% (active)	25.8%	4.3% (active)	20.1%	40.8%	17.2%	57.2%	43.3%	22.6%	44.3%	3.1% (active)	54%	56.5%	24.5%
CC1CCCCC[N+]12CCCC2 (stereo unspecified)	111%	93.6%	96.4%	103%	113%	103%	96.8%	108%	105%	107%	100%	99%	92%	109%	92.2%	104%	104%	102%
Nc1nc2cc(O)ccc2n2cc3c(F)cccc3c12	40.9%	54.8%	32.5%	24.9%	2.35% (active)	22.6%	27.6%	55.1%	33.4%	29.4%	33.3%	38.8%	5.51% (active)	19.1%	11.9%	13.7%	50.9%	23%
C/C(=C\c1ccc2ccccc2c1)[N+](=O)[O-]	74.6%	67%	78.2%	98.7%	98.8%	97.3%	-62.9% (active)	-26.9% (active)	27%	5.31% (active)	-58.7% (active)	50.8%	-86.1% (active)	21%	92.2%	15.6%	68.9%	22.4%
CCCCCCCCCCCCCCCCNC(=S)N/N=C/c1ccc(O)cc1O	77.1%	76%	95.2%	83.1%	37.1%	55.1%	73.3%	98%	79.2%	70.3%	100%	81%	74.9%	69%	65.5%	110%	85.9%	61.8%
O=C(Nc1ccc(-n2cc(-c3ccncc3)c(-c3ccc(Cl)c(O)c3)n2)cc1)c1ccc(Cl)c(C(F)(F)F)c1	-54.4% (active)	89%	37.2%	-66.1% (active)	-74.4% (active)	-30.3% (active)	-94.1% (active)	-1.56% (active)	26.4%	2.13% (active)	-26.6% (active)	-33.5% (active)	-66.3% (active)	28.6%	-63.4% (active)	-32.4% (active)	31.4%	-79.4% (active)
Cc1cc2cn3c4ccc(O)cc4[nH]c(=O)c3c2cc1C	25.3%	54.3%	-8.89% (active)	11.7%	-81.9% (active)	3.2% (active)	19.1%	-63.3% (active)	3.48% (active)	-36.8% (active)	16.4%	-11.1% (active)	38.1%	15.4%	9.25% (active)	12%	46.6%	-19.4% (active)
CC(C)(CNC1CCCCC1)OC(=O)c1ccccc1	107%	97.8%	103%	102%	106%	108%	100%	104%	104%	94.1%	99.2%	110%	102%	107%	94.1%	108%	110%	102%
COc1ccc(-c2nnc(SCC(=O)Nc3ccc(C(=O)/C=C/c4cc(OC)c(OC)c(OC)c4)cc3)n2-c2ccccc2)cc1OC	-66.5% [100 µM] (active)	-15% [100 µM] (active)	34.5% [100 µM]	-31.4% [100 µM] (active)	11% [100 µM]	-28.4% [100 µM] (active)	-54.9% [100 µM] (active)	30.3% [100 µM]	-29.4% [100 µM] (active)	31.4% [100 µM]	-33.4% [100 µM] (active)	-44.6% [100 µM] (active)	-24.7% [100 µM] (active)	-52.2% [100 µM] (active)	-86.2% [100 µM] (active)	1.43% [100 µM] (active)	22.1% [100 µM]	1.87% [100 µM] (active)
